Data: the supplement of paper PMC10849652
Targets with a hit are over-represented here; the source holds about 8,800 in all. About 0.5% of all pairs of compound and target were hits. Values without a mark were called inactive.

How the values were obtained:
Experiment in all cases: log2 fold change, soluble protein after heating vs DMSO (PISA); higher = thermal stabilisation; K562 lysate, 10 uM; active = over 0.2 and 3.5 SD of the protein, either way, in both replicates (recomputed)
[1] = compound: NCC(=O)Nc1ccc(-n2nc(C(F)(F)F)cc2-c2ccc3c(ccc4ccccc43)c2)cc1
Outline: (§1)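 A 30 min treatment with 10 μM compound was applied to crude K562 extract at 1 mg/mL protein in PBS pH 7.4 with 1 mM MgCl2. Heating for 3 min spanned 48°C-58°C, after which aliquots were pooled, adjusted to 0.5% NP-40 at 4°C and spun at 21,000xg for 90 min. TMTpro 16plex LC-MS/MS of the supernatant, with channel sums equalised, gave values recorded as log-two fold change in thermal stability against solvent controls, from duplicates.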

vorinostat = compound: O=C(CCCCCCC(=O)Nc1ccccc1)NO [vorinostat]
Outline: as §1

silmitasertib = compound: O=C(O)c1ccc2c(c1)nc(Nc1cccc(Cl)c1)c1ccncc12 [silmitasertib]
Outline: as §1

[2] = compound: O=C1NC(=O)C(c2cnc3ccccn23)=C1c1cn2c3c(cc(F)cc13)CN(C(=O)N1CCCCC1)CC2
Outline: as §1

entospletinib = compound: c1cn2cc(-c3ccc4cn[nH]c4c3)nc(Nc3ccc(N4CCOCC4)cc3)c2n1 [entospletinib]
Outline: as §1

EXOC6 (UniProt Q8TAG9)
log2 fold change [1]: -0.074
log2 fold change (vorinostat): -0.301 (active)
log2 fold change (silmitasertib): 0.057
log2 fold change [2]: -0.006
log2 fold change (entospletinib): 0.021

EP300 (UniProt Q09472)
log2 fold change [1]: 0.018
log2 fold change (vorinostat): -0.338 (active)
log2 fold change (silmitasertib): 0.06
log2 fold change [2]: 0.015
log2 fold change (entospletinib): -0.005

EGLN1 (UniProt Q9GZT9)
UniProt Q9GZT9, sequence (Q9GZT9 whole entry, looked up): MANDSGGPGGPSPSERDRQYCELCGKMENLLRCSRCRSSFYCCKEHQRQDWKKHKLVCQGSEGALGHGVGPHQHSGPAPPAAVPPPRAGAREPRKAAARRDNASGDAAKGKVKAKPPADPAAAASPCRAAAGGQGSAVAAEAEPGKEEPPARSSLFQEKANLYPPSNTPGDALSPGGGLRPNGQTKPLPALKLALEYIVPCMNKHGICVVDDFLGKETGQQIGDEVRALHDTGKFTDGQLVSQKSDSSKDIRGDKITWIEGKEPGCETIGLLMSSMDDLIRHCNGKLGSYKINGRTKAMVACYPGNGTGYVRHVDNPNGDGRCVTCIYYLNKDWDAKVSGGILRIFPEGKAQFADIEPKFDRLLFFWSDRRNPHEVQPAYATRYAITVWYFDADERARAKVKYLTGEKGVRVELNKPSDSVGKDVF
log2 fold change [1]: 0.008
log2 fold change (vorinostat): -0.395 (active)
log2 fold change (silmitasertib): 0.025
log2 fold change [2]: -0.024
log2 fold change (entospletinib): -0.009

FAM118B (UniProt Q9BPY3)
UniProt Q9BPY3, sequence (Q9BPY3 whole entry, looked up): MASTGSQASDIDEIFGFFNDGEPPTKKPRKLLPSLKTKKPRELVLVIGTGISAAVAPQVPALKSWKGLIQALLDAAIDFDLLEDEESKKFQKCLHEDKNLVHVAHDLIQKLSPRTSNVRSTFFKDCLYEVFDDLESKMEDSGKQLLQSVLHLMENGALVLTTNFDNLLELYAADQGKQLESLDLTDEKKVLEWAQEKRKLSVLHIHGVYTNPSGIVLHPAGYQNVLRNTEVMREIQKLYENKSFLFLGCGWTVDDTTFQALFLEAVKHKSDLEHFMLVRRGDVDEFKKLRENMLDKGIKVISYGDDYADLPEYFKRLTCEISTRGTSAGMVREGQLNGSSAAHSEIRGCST
log2 fold change [1]: 0
log2 fold change (vorinostat): -0.273 (active)
log2 fold change (silmitasertib): 0.018
log2 fold change [2]: 0
log2 fold change (entospletinib): -0.005

ETFRF1 (UniProt Q6IPR1)
UniProt Q6IPR1, sequence (Q6IPR1 whole entry, looked up): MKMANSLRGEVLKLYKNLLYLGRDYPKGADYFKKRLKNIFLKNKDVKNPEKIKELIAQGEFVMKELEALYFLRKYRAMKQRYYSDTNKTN
log2 fold change [1]: 0.03
log2 fold change (vorinostat): 0.24 (active)
log2 fold change (silmitasertib): -0.043
log2 fold change [2]: 0.051

DTL (UniProt Q9NZJ0)
log2 fold change [1]: -0.011
log2 fold change (vorinostat): -0.165
log2 fold change (silmitasertib): -0.042
log2 fold change [2]: 0.052

FYCO1 isoform 4 (UniProt Q9BQS8)
log2 fold change [1]: -0.002
log2 fold change (vorinostat): -0.002
log2 fold change (silmitasertib): 0.047
log2 fold change [2]: 0.033
log2 fold change (entospletinib): -0.002

EED, A0A5F9ZI63
log2 fold change [1]: -0.022
log2 fold change (vorinostat): -0.227 (active)
log2 fold change (silmitasertib): 0.043
log2 fold change [2]: -0.018
log2 fold change (entospletinib): 0.009

GABPB1 (UniProt Q06547)
log2 fold change [1]: 0
log2 fold change (vorinostat): -0.299 (active)
log2 fold change (silmitasertib): 0.008
log2 fold change [2]: -0.052
log2 fold change (entospletinib): -0.004

G6PD isoform 2 (UniProt P11413)
log2 fold change [1]: 0.008
log2 fold change (vorinostat): -0.46 (active)
log2 fold change (silmitasertib): -0.008
log2 fold change [2]: -0.003
log2 fold change (entospletinib): 0.032

EIF1 (UniProt P41567)
log2 fold change [1]: -0.032
log2 fold change (vorinostat): 0.12
log2 fold change (silmitasertib): -0.024
log2 fold change [2]: 0.036
log2 fold change (entospletinib): 0.028

ELAVL1 isoform 2 (UniProt Q15717)
log2 fold change [1]: 0.042
log2 fold change (vorinostat): -0.326 (active)
log2 fold change (silmitasertib): 0.059
log2 fold change [2]: -0.051
log2 fold change (entospletinib): 0

GGA2 (UniProt Q9UJY4)
UniProt Q9UJY4, sequence (Q9UJY4 whole entry, looked up): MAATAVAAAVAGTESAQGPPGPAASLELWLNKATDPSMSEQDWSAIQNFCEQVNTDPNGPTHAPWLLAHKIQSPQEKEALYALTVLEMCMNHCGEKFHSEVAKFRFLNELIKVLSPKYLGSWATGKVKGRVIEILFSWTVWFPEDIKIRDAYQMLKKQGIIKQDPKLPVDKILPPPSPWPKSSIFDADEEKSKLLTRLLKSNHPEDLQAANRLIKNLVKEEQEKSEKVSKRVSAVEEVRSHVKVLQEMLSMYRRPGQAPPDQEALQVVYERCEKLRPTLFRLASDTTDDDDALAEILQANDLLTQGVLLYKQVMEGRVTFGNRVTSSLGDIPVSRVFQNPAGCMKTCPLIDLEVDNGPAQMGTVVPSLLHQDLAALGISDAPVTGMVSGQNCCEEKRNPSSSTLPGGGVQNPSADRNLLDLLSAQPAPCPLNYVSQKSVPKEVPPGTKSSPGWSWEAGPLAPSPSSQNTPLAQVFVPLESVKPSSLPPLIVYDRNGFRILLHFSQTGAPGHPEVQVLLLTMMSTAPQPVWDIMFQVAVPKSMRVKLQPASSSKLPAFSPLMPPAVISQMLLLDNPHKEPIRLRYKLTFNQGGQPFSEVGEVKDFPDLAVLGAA
log2 fold change [1]: -0.042
log2 fold change (vorinostat): -0.313 (active)
log2 fold change (silmitasertib): 0.016
log2 fold change [2]: 0.022
log2 fold change (entospletinib): -0.026

FAM111A (UniProt Q96PZ2)
log2 fold change [1]: 0.036
log2 fold change (vorinostat): -0.364
log2 fold change (silmitasertib): 0.1
log2 fold change [2]: 0.048
log2 fold change (entospletinib): 0.044

FCHO1 (UniProt O14526)
log2 fold change [1]: 0.041
log2 fold change (vorinostat): -0.286 (active)
log2 fold change (silmitasertib): 0.03
log2 fold change [2]: -0.006
log2 fold change (entospletinib): 0.024

FIBP (UniProt O43427)
UniProt O43427, sequence (O43427 whole entry, looked up): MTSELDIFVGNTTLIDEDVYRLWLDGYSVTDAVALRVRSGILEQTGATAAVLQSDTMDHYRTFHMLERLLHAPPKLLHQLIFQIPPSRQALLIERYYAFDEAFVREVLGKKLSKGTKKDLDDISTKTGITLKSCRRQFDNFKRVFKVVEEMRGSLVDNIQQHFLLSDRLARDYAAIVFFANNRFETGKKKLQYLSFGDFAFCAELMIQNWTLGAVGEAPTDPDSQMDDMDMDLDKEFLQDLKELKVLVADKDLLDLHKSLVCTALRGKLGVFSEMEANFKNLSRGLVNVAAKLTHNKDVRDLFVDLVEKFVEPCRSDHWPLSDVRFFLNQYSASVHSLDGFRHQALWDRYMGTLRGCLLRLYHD
log2 fold change [1]: -0.049
log2 fold change (vorinostat): -0.006
log2 fold change (silmitasertib): 0.119
log2 fold change [2]: -0.02
log2 fold change (entospletinib): -0.049

FDX2 (UniProt Q6P4F2)
UniProt Q6P4F2, sequence (Q6P4F2 whole entry, looked up): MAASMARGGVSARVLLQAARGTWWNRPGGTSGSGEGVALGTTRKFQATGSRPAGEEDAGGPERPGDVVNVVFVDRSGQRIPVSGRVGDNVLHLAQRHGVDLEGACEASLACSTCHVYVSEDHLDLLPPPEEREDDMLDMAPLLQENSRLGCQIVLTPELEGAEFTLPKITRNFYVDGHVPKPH
log2 fold change [1]: -0.03
log2 fold change (vorinostat): 0.195
log2 fold change (silmitasertib): -0.069
log2 fold change [2]: -0.066
log2 fold change (entospletinib): 0.042

EXOC5 (UniProt O00471)
log2 fold change [1]: 0.036
log2 fold change (vorinostat): -0.293 (active)
log2 fold change (silmitasertib): 0.036
log2 fold change [2]: 0.002
log2 fold change (entospletinib): 0.025

EIF2B3 (UniProt Q9NR50)
log2 fold change [1]: -0.006
log2 fold change (vorinostat): -0.244 (active)
log2 fold change (silmitasertib): 0.01
log2 fold change [2]: 0.009
log2 fold change (entospletinib): -0.004

EXOC1 (UniProt Q9NV70)
UniProt Q9NV70, sequence (Q9NV70 whole entry, looked up): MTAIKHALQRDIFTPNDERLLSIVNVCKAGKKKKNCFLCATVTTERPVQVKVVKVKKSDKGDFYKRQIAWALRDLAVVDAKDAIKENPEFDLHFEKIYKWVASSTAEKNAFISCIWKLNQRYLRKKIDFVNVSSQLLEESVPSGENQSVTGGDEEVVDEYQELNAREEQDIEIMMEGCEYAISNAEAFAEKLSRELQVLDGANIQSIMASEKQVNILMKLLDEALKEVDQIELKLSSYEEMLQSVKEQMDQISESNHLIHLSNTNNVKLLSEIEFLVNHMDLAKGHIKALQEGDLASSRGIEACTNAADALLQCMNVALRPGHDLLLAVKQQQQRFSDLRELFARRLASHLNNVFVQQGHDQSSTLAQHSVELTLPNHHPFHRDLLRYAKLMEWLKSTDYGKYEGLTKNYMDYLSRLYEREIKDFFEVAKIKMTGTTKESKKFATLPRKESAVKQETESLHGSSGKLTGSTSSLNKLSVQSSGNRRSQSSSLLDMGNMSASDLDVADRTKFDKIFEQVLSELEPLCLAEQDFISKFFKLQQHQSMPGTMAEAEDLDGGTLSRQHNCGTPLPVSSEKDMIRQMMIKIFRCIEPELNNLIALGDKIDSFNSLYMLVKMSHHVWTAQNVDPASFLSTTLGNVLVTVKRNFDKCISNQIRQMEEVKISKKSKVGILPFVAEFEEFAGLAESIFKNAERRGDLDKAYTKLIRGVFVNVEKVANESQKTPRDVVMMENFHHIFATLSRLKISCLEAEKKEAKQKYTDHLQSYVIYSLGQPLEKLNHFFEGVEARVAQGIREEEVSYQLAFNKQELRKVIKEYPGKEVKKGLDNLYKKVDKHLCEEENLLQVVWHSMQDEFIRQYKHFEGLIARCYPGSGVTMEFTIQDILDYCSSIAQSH
log2 fold change [1]: -0.019
log2 fold change (vorinostat): -0.45 (active)
log2 fold change (silmitasertib): 0.075
log2 fold change [2]: -0.019
log2 fold change (entospletinib): 0.019

EAPP (UniProt Q56P03)
UniProt Q56P03, sequence (Q56P03 whole entry, looked up): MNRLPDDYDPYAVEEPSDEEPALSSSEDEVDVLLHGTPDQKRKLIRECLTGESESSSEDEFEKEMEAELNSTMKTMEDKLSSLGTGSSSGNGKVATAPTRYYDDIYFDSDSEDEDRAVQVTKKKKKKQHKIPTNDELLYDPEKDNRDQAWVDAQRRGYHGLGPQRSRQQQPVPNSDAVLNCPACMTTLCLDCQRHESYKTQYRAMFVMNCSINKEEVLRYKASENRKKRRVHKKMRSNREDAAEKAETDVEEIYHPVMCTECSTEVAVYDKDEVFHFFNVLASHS
log2 fold change [1]: -0.083
log2 fold change (vorinostat): 0.029
log2 fold change (silmitasertib): -0.086
log2 fold change [2]: 0.024
log2 fold change (entospletinib): 0.024

FXR2 (UniProt P51116)
UniProt P51116, sequence (P51116 whole entry, looked up): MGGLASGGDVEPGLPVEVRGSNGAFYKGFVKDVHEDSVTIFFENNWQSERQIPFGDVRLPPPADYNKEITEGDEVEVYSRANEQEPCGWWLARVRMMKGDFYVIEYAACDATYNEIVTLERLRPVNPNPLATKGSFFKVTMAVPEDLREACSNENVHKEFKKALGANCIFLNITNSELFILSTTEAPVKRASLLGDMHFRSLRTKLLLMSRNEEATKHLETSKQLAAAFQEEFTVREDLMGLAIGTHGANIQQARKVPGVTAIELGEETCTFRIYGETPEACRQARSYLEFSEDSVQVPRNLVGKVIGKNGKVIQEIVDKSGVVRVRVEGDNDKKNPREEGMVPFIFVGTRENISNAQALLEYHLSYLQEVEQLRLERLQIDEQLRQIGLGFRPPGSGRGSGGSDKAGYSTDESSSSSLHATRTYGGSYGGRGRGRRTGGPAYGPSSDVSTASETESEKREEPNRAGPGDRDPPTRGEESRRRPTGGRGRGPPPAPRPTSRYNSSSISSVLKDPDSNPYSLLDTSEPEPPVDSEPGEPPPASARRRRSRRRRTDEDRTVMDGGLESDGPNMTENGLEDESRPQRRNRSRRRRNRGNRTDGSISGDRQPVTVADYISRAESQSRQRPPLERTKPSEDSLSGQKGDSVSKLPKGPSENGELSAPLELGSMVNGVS
log2 fold change [1]: 0.033
log2 fold change (vorinostat): -0.25 (active)
log2 fold change (silmitasertib): -0.039
log2 fold change [2]: -0.022
log2 fold change (entospletinib): -0.064

FKBP1A (UniProt P62942)
UniProt P62942, sequence (P62942 whole entry, looked up): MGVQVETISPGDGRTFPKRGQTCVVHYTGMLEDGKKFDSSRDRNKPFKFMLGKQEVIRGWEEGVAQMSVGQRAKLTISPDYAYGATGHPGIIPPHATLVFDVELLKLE
log2 fold change [1]: -0.154
log2 fold change (vorinostat): 0.036
log2 fold change (silmitasertib): -0.006
log2 fold change [2]: 0.068
log2 fold change (entospletinib): 0.049

EMC7 (UniProt Q9NPA0)
log2 fold change [1]: 0.015
log2 fold change (vorinostat): 0.085
log2 fold change (silmitasertib): -0.007
log2 fold change [2]: -0.018
log2 fold change (entospletinib): -0.023

EPB41 (UniProt P11171)
UniProt P11171, sequence (P11171 whole entry, looked up): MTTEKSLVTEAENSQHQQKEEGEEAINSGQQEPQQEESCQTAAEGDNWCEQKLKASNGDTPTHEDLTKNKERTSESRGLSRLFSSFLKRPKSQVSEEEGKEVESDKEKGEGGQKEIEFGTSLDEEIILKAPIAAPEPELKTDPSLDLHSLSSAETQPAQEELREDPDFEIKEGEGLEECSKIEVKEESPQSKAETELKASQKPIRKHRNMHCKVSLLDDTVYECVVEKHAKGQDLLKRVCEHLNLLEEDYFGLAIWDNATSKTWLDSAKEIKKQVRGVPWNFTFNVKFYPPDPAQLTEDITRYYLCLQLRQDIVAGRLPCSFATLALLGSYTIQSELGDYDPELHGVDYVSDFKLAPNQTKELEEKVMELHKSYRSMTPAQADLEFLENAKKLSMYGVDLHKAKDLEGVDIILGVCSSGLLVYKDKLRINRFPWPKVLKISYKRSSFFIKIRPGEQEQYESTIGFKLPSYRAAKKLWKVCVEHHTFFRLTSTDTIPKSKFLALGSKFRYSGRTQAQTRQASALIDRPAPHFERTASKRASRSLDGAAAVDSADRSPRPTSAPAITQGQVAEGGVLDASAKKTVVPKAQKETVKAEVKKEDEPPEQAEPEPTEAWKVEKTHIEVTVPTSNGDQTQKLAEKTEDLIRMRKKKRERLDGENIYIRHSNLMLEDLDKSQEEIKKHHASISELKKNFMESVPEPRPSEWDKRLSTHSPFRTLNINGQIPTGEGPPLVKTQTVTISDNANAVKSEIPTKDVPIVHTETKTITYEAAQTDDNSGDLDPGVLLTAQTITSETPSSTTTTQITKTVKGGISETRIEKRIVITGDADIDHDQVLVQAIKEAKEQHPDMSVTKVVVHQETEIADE
log2 fold change [1]: -0.046
log2 fold change (vorinostat): 0.035
log2 fold change (silmitasertib): 0.007
log2 fold change [2]: -0.034
log2 fold change (entospletinib): 0
